Source: PubChem BioAssay (National Center for Advancing Translational Sciences (NCATS))
An excerpt weighted towards active compounds, which were near 8.3% of everything screened.
HCV inh: inhibitors of hepatitis C virus infection | Huh7.5.1 HCVcc-Cre infection, luciferase reporter, 44 h | Potency, µM (doses to about 41.8 µM), inactives show at the top dose activity change, negative = inhibition, hits mostly inhibitors | 3.4% of 340,000 active | AID 651820; note: potency is the fitted concentration of half-maximal effect
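1,000 cells/well; 4 h culture; + compound; + HCVcc-Cre (~0.5 moi); 44 h; luciferase substrate, RT 15 min; read 15 sec.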
Lassa entry inh: blocks Lassa virus binding to or entry into cells. Lassa virus pseudotype entry inhibition, cell reporter. 1.2% of 300,000 active. Potency, µM (doses to about 37.9 µM), for inactives: at the highest dose activity change, negative = inhibition, actives largely listed as inhibitors; calls by dose curve; tested in HEK293 cells; note: potency is the fitted concentration of half-maximal effect; nearly all actives have a fitted effect of over 50% in size
MARV entry inh: Marburg virus entry inhibition; Marburg virus pseudotyped entry inhibition, cell reporter; Potency, µM (series often up to 37.8 µM), without a hit: top-dose activity change, negative = inhibition, hits mostly inhibitors; 1.8% of 300,000 active; calls by dose curve; tested in HEK293 cells; note: potency is the fitted concentration of half-maximal effect
FBPA Giardia inh: inhibitors of Giardia lamblia fructose-1,6-bisphosphate aldolase; 0.71% of 290,000 active; purified Giardia FBPA; AID 2451; A8B2U2; Potency, µM (series often up to 59.6 µM), without a hit: at the highest dose activity, negative = inhibition, hits mostly inhibitors; note: potency is the fitted concentration of half-maximal effect; nearly all actives have a fitted effect of over 55% in size
Target sequence (A8B2U2 whole entry, looked up): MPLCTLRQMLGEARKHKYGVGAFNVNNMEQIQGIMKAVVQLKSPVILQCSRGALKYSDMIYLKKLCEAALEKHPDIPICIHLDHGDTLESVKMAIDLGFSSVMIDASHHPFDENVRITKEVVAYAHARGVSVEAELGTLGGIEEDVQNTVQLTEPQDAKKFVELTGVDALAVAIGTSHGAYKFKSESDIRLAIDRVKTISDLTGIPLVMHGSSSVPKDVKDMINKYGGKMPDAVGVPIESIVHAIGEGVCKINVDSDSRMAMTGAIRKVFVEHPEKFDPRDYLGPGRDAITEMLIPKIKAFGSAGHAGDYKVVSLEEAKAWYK
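Giardia FBPA (40 nM reagent) was preincubated 10 min at RT with compound (up to 57.5 uM final), then substrate plus GAPDH/TPI/NAD/arsenate coupling system with diaphorase/resazurin was added; resorufin fluorescence (525/598 nm) was read after 20 min.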
HCMV inh: blocks human cytomegalovirus replication; activity change, negative = inhibition, % at 57.5 µM; 4.5% of 410,000 active; HFF cells, HCMV-luciferase reporter, 72 h; stronger effect = lower value; AID 1259415; in the data active = activity change below about -60%; inconclusive = no clear call, values can overlap the other calls; inactive = above about -39%
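HFF cells seeded 16 h at 37C, treated with compounds, infected with luciferase-reporter HCMV at MOI 1 PFU/cell; luciferase read at 72 h post infection, normalized to buffer-only and Salinomycin controls.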
FMDV inh: antivirals against foot and mouth disease virus | FMDV antiviral cell-based qHTS | Potency, µM (doses to about 57.9 µM), for the others: at the highest dose activity change, negative = inhibition, hits mostly inhibitors | 1.2% of 410,000 active | AID 1159524; calls by dose curve; tested in HEK293T cells; note: read-out not given here; potency is the fitted concentration of half-maximal effect; nearly all actives have a fitted effect of over 45% in size
* = called active by the depositor; ? = inconclusive; · = no result given; ! = not active in a repeat; [ ] = remark or other dose. Unless noted, calls come from the whole dose curve; as a rule, active = well fitted curve in the direction sought with a large enough effect; inconclusive = small, poorly fitted or top-dose-only effect, or another doubt; inactive = no such curve, though single readings can be large; an effect the other way counts as inactive or inconclusive. % is set by controls: 0 for no effect and ±100 for the full control effect.

SMILES | HCV inh | Lassa entry inh | MARV entry inh | FBPA Giardia inh | HCMV inh | FMDV inh
COc1ccccc1NC(=O)CSc1nc2ccccc2c(=O)n1C | -5% | · | · | 1% | ? | 14µM*
COc1ccc(-c2nc3cnc(Nc4ccccn4)cc3n2C)cc1OC | · | · | · | · | -10 | ·
CCOc1ccc(C(C)C)cc1S(=O)(=O)Nc1cccc(-c2ccc(N3CCOCC3)nn2)c1 | · | 2%[46.1 µM] | · | · | -5 | 3%
O=C(NCc1cccnc1)c1cccc(S(=O)(=O)N2CCCCC2)c1 | -16% | 10% | -7% | 1% | -81* | -16%
CN(C)Cc1c(C(=O)N/N=C/c2ccccc2OCc2c(F)cccc2Cl)nnn1-c1nonc1N | 15% | ? | ? | 6% | ? | ?
CN(C)S(=O)(=O)c1cccc(NC(=O)CSc2ncnc3ccccc23)c1 | 7.9µM* | ? | ? | 0% | -15 | ?
O=C(CC(=O)N/N=C/c1ccc(C(=O)O)cc1)NCCc1ccccc1 | 4% | · | · | -11% | -97* | -1%
Cc1n[nH]c(C)c1CCCCOc1ccccc1 | -30% | 10% | -21%[46.1 µM] | -12% | -82* | ?
COc1cc(/C=N/O)ccc1Oc1ccc([N+](=O)[O-])cc1[N+](=O)[O-] | ? | -17% | ? | -25% | -39 | ?
Cc1cc(NC2CCCC2)n2ncc(-c3ccccc3)c2n1 | ? | ? | ? | -1% | -90* | 40µM*
COc1ccc(-n2sc3c(c2=S)-c2cc(OC)ccc2NC3(C)C)cc1 | ? | -19% | ? | 3% | -68* | -10%
O=C(/C=C/c1ccccc1[N+](=O)[O-])Nc1cccc(S(=O)(=O)NC2=NCCCCC2)c1 | 3.2µM* | · | · | · | 1 | 3%
CC(=O)Nc1c(C(=O)Nc2cccc(C)c2)nnn1-c1ccc(C)cc1 | · | ? | 16%[46.1 µM] | · | -62* | 11%
COC(=O)c1c(NC(=O)/C=C/C(=O)O)sc(C)c1-c1ccc(C)cc1 | 0% | ? | ? | ? | -26 | 0%
Cc1cccc(C)c1NC(=O)c1ccc([N+](=O)[O-])s1 | 10µM* | 5% | -8% | 9% | ? | -19%
COCCN1C(=O)CC[C@@]23C1=NC(C(=O)OC)=C(C(=O)OC)[C@@H]2N(CC=C(C)C)c1ccccc13 | · | · | -14%[14.2 µM] | · | · | ·
COc1ccccc1NC(=O)C1=C(C)NC(SCC(=O)c2ccccc2)=C(C#N)C1c1ccco1 (centres undefined) | 7.9µM* | -5% | ? | -12% | · | ?
Cc1ccccc1CN1C(=O)c2ccccc2Sc2ccc(C(=O)NC(C)c3ccccc3)cc21 (centres undefined) | · | -11%[46.1 µM] | · | · | ? | -8%
COc1ccc(-c2oc3cc(OC)c(O)c(OC)c3c(=O)c2OC)cc1O | 8.9µM* | · | · | 1% | -37 | -29%
CC(C)(C)c1cc(C(=O)N/N=C/c2ccccc2O)n(-c2ccccc2)n1 | -6% | ? | ? | -25% | -97* | -20%
COc1ccc2c(C(=O)CCl)c[nH]c2c1 | ? | · | · | -13% | -101* | 35µM*
COc1cccc(-c2nc3c(Nc4cccc(F)c4)nccc3[nH]2)c1F | · | · | · | · | -12 | ·
Cc1ccc(S(=O)(=O)N(C)c2ccc(C(=O)Nc3ccc(C)cn3)cc2)cc1 | 5µM* | ? | ? | · | -37 | ?
Cc1cc(O)c(C(c2ccc(F)cc2)N2CCCCC2)c(=O)n1Cc1ccco1 (centres undefined) | · | 11%[46.1 µM] | · | · | 14 | -13%
CCS(=O)(=O)N1CC(=O)N(c2cc(Cl)ccc2C)C(C)(C(=O)NC2CCCCCC2)C1 (centres undefined) | · | 2%[46.1 µM] | · | · | ? | 6%
CCc1ccc(-n2c(=O)c3c4c(sc3n(Cc3cc(=O)n5c(C)cccc5n3)c2=O)CCC4)cc1 | · | 13%[46.1 µM] | 4%[46.1 µM] | · | 6 | 0%
CCOC(=O)c1ccc(S(=O)(=O)Nc2ccc3cn[nH]c3c2)cc1 | 11µM* | ? | -27% | -2% | -18 | -19%
